Results published in PubChem BioAssay (NCATS).
Results filed as inconclusive are left out. Where a call stands in place of a potency, no number is given. Values without a mark were called inactive. The source made the active and inactive calls. Calls follow the shape of the dose curve; as a rule, active = well fitted curve in the direction sought with a large enough effect; inconclusive = small, poorly fitted or top-dose-only effect, or another doubt; inactive = no such curve, though single readings can be large; an effect the other way counts as inactive or inconclusive.

What was measured:
[1] = molecular target: Rap guanine nucleotide exchange factor 3 (Homo sapiens) (UniProt O95398); test: Confirmatory qHTS for agonist of cAMP-regulated guanine nucleotide exchange factor 3 (EPAC1) (AID 1645881);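 also: EPAC1 catalysed release of BODIPY-GDP from Rap1B seen as fluorescence loss; nearly all actives have a fitted effect of over 75% in size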
[2] = molecular target: Rap guanine nucleotide exchange factor 4 (Homo sapiens) (UniProt Q8WZA2); test: Confirmatory qHTS for agonist of cAMP-regulated guanine nucleotide exchange factor 4 (EPAC2) (AID 1645884);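 also: nucleotide exchange releases bodipy-GDP from Rap1 and this lowers its fluorescence; nearly all actives have a fitted effect of over 65% in size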
[3] = molecular target: Rap guanine nucleotide exchange factor 4 (Homo sapiens) (UniProt Q8WZA2); test: Confirmatory qHTS for antagonist of cAMP-regulated guanine nucleotide exchange factor 4 (EPAC2) (AID 1645885); also: nearly all actives have a fitted effect of over 25% in size; also: potency is read from the fitted curve at half-maximal effect
[4] = molecular target: Rap guanine nucleotide exchange factor 3 (Homo sapiens) (UniProt O95398); test: Counterscreen qHTS for antagonist of cAMP-regulated guanine nucleotide exchange factor 3 (EPAC1) (AID 1645888);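 also: fluorescence loss as bound BODIPY-GDP is released from Rap1B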
Method in brief: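 Measured: fluorescence of BODIPY-GDP bound to Rap1B, which falls as exchange proceeds. Conditions include 50 uM competing GDP, 5 and 30 min reads, and a later cAMP challenge for antagonist detection.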

Chain of Rap guanine nucleotide exchange factor 3 (Homo sapiens) (O95398 whole entry, looked up): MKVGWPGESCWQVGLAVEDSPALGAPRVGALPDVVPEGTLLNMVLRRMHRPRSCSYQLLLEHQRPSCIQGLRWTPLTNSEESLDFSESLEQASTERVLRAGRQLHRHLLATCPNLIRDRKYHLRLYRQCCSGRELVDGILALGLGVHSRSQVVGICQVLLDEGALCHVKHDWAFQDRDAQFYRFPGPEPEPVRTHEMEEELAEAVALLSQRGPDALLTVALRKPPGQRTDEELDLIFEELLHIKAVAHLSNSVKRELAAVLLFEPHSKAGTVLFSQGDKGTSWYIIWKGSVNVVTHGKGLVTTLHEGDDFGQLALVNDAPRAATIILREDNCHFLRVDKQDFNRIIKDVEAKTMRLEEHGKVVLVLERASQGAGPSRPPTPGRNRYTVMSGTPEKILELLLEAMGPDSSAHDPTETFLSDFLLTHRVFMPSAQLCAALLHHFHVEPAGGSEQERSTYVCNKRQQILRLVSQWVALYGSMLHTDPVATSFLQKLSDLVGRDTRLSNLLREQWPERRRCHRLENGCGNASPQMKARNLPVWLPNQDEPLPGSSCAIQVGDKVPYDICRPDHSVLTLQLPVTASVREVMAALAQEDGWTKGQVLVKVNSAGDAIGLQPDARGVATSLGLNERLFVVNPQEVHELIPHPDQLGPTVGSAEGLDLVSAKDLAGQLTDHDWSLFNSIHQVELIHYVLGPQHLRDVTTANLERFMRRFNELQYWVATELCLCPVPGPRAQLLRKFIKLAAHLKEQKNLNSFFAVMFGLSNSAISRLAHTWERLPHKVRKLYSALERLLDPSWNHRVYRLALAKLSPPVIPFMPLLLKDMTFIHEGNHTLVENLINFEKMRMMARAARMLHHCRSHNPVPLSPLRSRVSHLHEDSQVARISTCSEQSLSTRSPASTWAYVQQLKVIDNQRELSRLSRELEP
Chain of Rap guanine nucleotide exchange factor 4 (Homo sapiens) (Q8WZA2 whole entry, looked up): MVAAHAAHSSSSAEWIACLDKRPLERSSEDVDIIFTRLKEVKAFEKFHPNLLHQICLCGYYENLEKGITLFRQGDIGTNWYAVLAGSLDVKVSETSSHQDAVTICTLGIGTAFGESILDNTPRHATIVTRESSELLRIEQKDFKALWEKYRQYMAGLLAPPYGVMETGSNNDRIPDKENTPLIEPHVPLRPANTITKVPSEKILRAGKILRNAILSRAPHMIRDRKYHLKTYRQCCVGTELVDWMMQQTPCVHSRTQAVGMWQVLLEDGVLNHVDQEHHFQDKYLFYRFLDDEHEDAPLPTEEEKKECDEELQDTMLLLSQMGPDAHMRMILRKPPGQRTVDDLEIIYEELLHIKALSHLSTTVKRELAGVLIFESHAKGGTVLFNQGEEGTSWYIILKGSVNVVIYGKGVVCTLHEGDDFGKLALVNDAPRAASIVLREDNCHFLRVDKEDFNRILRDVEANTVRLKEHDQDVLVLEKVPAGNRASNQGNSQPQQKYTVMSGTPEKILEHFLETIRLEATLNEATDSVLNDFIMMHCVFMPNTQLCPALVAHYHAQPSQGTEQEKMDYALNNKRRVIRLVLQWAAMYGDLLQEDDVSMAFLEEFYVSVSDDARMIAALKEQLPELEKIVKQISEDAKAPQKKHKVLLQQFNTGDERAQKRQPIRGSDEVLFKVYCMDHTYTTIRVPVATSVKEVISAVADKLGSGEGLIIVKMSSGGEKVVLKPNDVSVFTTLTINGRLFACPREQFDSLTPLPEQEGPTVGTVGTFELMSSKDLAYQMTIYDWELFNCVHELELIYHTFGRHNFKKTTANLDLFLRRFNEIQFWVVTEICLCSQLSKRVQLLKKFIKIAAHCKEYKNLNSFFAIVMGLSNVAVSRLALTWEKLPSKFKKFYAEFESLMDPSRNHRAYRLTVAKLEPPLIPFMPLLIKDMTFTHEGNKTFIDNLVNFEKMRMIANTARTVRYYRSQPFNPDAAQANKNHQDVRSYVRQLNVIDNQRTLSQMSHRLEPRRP

Row | SMILES | Potency [1] | Potency [2] | Potency [3] | Potency [4] | activation [2] | activity change, negative = inhibition [4] | outcome [3]
1 | CC(C)Oc1cccc(C(=O)Nc2ccc3oc(-c4cccc(Cl)c4)nc3c2)c1 | inactive | inactive | inactive | inactive | – | – | –
2 | Clc1cccc(Cc2c(-c3ccco3)nc3ccc(Br)cn23)c1 | inactive | – | inactive | – | 2.6% [at 17.1 µM, percent relative to cAMP agonist control] | -13.4% [at 30.8 µM] | –
3 | COc1ccc(C(=O)N(Cc2ccco2)Cc2ccc(C)o2)cc1 | inactive | inactive | inactive | inactive | – | – | –
4 | O=C1C(=O)c2cccnc2-c2ncccc21 | inactive | inactive | inactive | inactive | – | – | –
5 | O=C(CSc1ccc(-c2ccco2)nn1)c1cccc([N+](=O)[O-])c1 | inactive | inactive | inactive | inactive | – | – | –
6 | Cc1ccc(C(C)C)c(OCC(=O)NCC2(N3CCOCC3)CCCCC2)c1 | inactive | inactive | inactive | inactive | – | – | –
7 | CC1CC(C)CN(C(=O)c2ccc3c(c2)N(Cc2ccccc2)CCS3)C1 (configuration not stated) | inactive | – | inactive | – | 14.1% [at 17.1 µM, percent relative to cAMP agonist control] | 1.99% [at 30.8 µM] | –
8 | ON=C(c1ccccc1)c1ccc2c3c(cccc13)CC2 | inactive | inactive | inactive | inactive | – | – | –
9 | COc1ccc(NC(=O)CSc2sc3c(O)cc(=O)[nH]c3c2C#N)c(OC)c1 | inactive | – | inactive | – | 3.92% [at 17.1 µM, percent relative to cAMP agonist control] | -13.9% [at 30.8 µM] | –
10 | OC(CSc1ccccc1)CN1CCN(c2cccc(Cl)c2)CC1 (configuration not stated) | inactive | – | inactive | – | 5.38% [at 17.1 µM, percent relative to cAMP agonist control] | 12.2% [at 30.8 µM] | –
11 | Cc1cc(C)nc(NS(=O)(=O)c2ccc(NC(=O)CN3C(=O)S/C(=C\c4ccccc4)C3=O)cc2)n1 | inactive | inactive | inactive | inactive | – | – | –
12 | O=S(=O)(c1ccc2c(c1)C(O)c1ccccc1CC2)C(F)(F)F (configuration not stated) | inactive | inactive | inactive | inactive | – | – | –
13 | Cc1ccc(N(Cc2cccs2)C(=O)c2ccc(Br)o2)cc1 | inactive | inactive | inactive | inactive | – | – | –
14 | COc1ccc(NC(=O)c2ccco2)cc1NC(=O)C(C)Oc1ccc(Cl)cc1Cl (configuration not stated) | inactive | inactive | inactive | inactive | – | – | –
15 | NC(=O)[C@H]1CC2(CC(c3cccc(NC(=O)[C@H]4CCC(=O)N4)c3)=NO2)CN1C(=O)c1ccccc1 (some centres not stated) | inactive | inactive | inactive | inactive | – | – | –
16 | O=C(c1ccc(Br)cc1)C(CN1CCOCC1)c1ccccc1 (configuration not stated) | inactive | – | inactive | – | 8.74% [at 17.1 µM, percent relative to cAMP agonist control] | 16% [at 30.8 µM] | –
17 | CC(C)Nc1nc(NC(C)C)nc(OCCOC(=O)c2ccccc2)n1 | inactive | inactive | inactive | inactive | – | – | –
18 | COc1ccc(Cl)cc1NC(=O)c1c(NCc2ccc(C)o2)sc2c1CCCCC2 | inactive | inactive | inactive | inactive | – | – | –
19 | COc1cc(C2NC(=O)c3c(sc4c3CCN(C)C4)N2)cc(Br)c1OC(=O)c1ccc(C)cc1 (configuration not stated) | inactive | inactive | – | inactive | – | – | inactive [at 12.7 µM]
20 | O=C(CSc1nc2ccc(Cl)cc2[nH]1)N1CCN(C(=O)c2ccco2)CC1 | inactive | inactive | inactive | inactive | – | – | –
21 | O=C(NCCCN1CCOCC1)c1ccc2c(c1)N(Cc1cccc(Cl)c1)C(=O)c1ccccc1S2 | inactive | inactive | inactive | inactive | – | – | –
22 | Cc1ccc(-c2cc(C(=O)Nc3ccc(S(=O)(=O)Nc4onc(C)c4C)cc3)c3ccccc3n2)cc1 | inactive | – | inactive | – | 6.25% [at 17.1 µM, percent relative to cAMP agonist control] | 1.26% [at 30.8 µM] | –
23 | COn1c2c(c3c4nonc4ccc31)CCCC2 | inactive | inactive | inactive | inactive | – | – | –
24 | Cc1nc(-c2ccc(Cl)cc2)sc1CCNC(=O)c1cccs1 | inactive | inactive | inactive | inactive | – | – | –
25 | Oc1ccc(NCc2cccc(OCc3ccccc3)c2)cc1 | inactive | inactive | inactive | inactive | – | – | –
26 | Fc1ccccc1C1CC(c2ccco2)=Nc2ccccc2S1 (configuration not stated) | inactive | – | inactive | – | 8.88% [at 17.1 µM, percent relative to cAMP agonist control] | -3.18% [at 30.8 µM] | –
27 | O=C(N/N=C/c1ccc(Sc2ccccn2)o1)c1cc2ccccc2cc1O | inactive | inactive | inactive | inactive | – | – | –

Row | SMILES | Potency [1] | Potency [2] | Potency [3] | Potency [4] | activation [2] | activity change, negative = inhibition [4] | outcome [3]
28 | O=C(Nc1cccc(Cl)c1)Nc1ccccc1NS(=O)(=O)c1cccs1 | inactive | – | inactive | – | 0% [at 17.1 µM, percent relative to cAMP agonist control] | -19.4% [at 30.8 µM] | –
29 | CCN(C(=O)Cn1c(C(=O)OC)cc2sccc21)c1cccc(C)c1 | inactive | inactive | inactive | inactive | – | – | –
30 | CC(CNC(=O)c1sc2ncccc2c1-n1cccc1)c1ccccc1 (configuration not stated) | inactive | inactive | inactive | inactive | – | – | –
31 | Cc1ccc(NC(=O)CC2S/C(=N/N=C3\CCCc4ccccc43)NC2=O)cc1 (configuration not stated) | inactive | – | inactive | – | 0% [at 17.1 µM, percent relative to cAMP agonist control] | -9.99% [at 30.8 µM] | –
32 | COc1ccccc1-c1oc2ccccc2c1C#CC(C)(C)O | inactive | inactive | inactive | inactive | – | – | –
33 | C[C@H]1CN([C@@H](C)CO)S(=O)(=O)c2ccc(Br)cc2O[C@@H]1CN(C)Cc1cccc(F)c1 | inactive | – | inactive | – | 15% [at 17.1 µM, percent relative to cAMP agonist control] | -8.18% [at 30.8 µM] | –
34 | CCc1ccc2c(c1)NC(=O)C2(C)Cc1ccc(F)cc1 (configuration not stated) | inactive | – | inactive | – | 12.7% [at 17.1 µM, percent relative to cAMP agonist control] | 16.2% [at 30.8 µM] | –
35 | N#CCC(=O)N/N=C/c1coc2ccccc2c1=O | inactive | inactive | inactive | inactive | – | – | –
36 | COc1ccc(OC)c(NC(=O)CSc2nc(O)cc(=O)n2CC(C)C)c1 | inactive | inactive | inactive | inactive | – | – | –
37 | O=C1CC(c2ccccc2)=NN1c1nc(-c2ccccc2)cs1 | inactive | inactive | inactive | inactive | – | – | –
38 | O=c1cc(-c2ccccc2)[nH]n1-c1nc2ccccc2s1 | inactive | – | inactive | – | 11.1% [at 17.1 µM, percent relative to cAMP agonist control] | 2.08% [at 30.8 µM] | –
39 | S=c1[nH]nc(-c2cc(-c3ccccc3)n[nH]2)n1/N=C/c1cccc(Cl)c1 | inactive | inactive | inactive | inactive | – | – | –
40 | O=C(N/N=C/c1c(O)ccc2ccccc12)c1[nH]ncc1Br | inactive | inactive | inactive | inactive | – | – | –
41 | CCCOc1ccc(/C=C2/C(=O)ON=C2C)cc1Cl | inactive | inactive | inactive | inactive | – | – | –
42 | COc1cc2c(cc1OC)C(c1cccs1)N(C(=O)C(C)C)CC2 (configuration not stated) | inactive | inactive | inactive | inactive | – | – | –
43 | COc1cc2c(cc1OC)C(c1ccc(Cl)cc1)N(c1ccc(C)c(F)c1)C(=O)C2 (configuration not stated) | inactive | inactive | – | inactive | – | – | inactive [at 12.7 µM]
44 | CC(c1nc2ccccc2n1Cc1ccccc1)n1c(-c2cnccn2)nc2ccccc21 (configuration not stated) | inactive | inactive | inactive | inactive | – | – | –
45 | COc1ccc(OC)c(-n2c(SC)nnc2-c2c[nH]c3ccccc23)c1 | inactive | inactive | inactive | inactive | – | – | –
46 | CN(c1ccccc1)c1ccc(/C=C(/CCC(=O)O)c2nc3ccccc3s2)cc1[N+](=O)[O-] | inactive | inactive | inactive | inactive | – | – | –
47 | COc1ccc(OCc2nc3ccccc3n2Cc2ccc(C(C)(C)C)cc2)cc1 | inactive | inactive | inactive | inactive | – | – | –
48 | CCOC(=O)c1ccc(-n2c(N)c(C(=O)OC)c3nc4ccccc4nc32)cc1 | inactive | inactive | – | inactive | – | – | inactive [at 12.7 µM]
49 | CCCN1CCN(c2ncnc3sc(C(=O)Nc4ccc(OC(F)(F)F)cc4)c(C)c23)CC1 | inactive | inactive | inactive | inactive | – | – | –
50 | O=C(CSc1nc(-c2ccccc2)nc2c1Cc1ccccc1O2)Nc1ccc(C(=O)O)cc1 | inactive | inactive | inactive | inactive | – | – | –
51 | CSc1ccccc1C(=O)N(C)C(c1ccccc1)c1ccccc1 | inactive | inactive | 26.9 µM (active) | inactive | – | – | –
52 | COc1cc(NC(=O)c2cc3nc(-c4ccccc4)cc(-c4ccccc4)n3n2)cc(OC)c1OC | inactive | inactive | inactive | inactive | – | – | –
53 | CCOC(=O)C1=CN(Cc2cccc(F)c2)S(=O)(=O)NC1c1ccc(Br)cc1F (configuration not stated) | inactive | inactive | inactive | inactive | – | – | –
